# Source: PubChem
# FMDV antiviral: foot and mouth disease virus antiviral activity; FMDV antiviral cell-based qHTS; Potency, µM (series often up to 57.9 µM), without a hit: at the top dose activity change, negative = inhibition, actives largely listed as inhibitors; 410,000 tested, 1.2% active; calls by dose curve; tested in HEK293T cells; note: read-out not given here; potency is the fitted concentration of half-maximal effect; nearly all actives have a fitted effect of over 45% in size
# Marburg entry inh: Marburg virus entry inhibition. Marburg virus pseudotyped entry inhibition, cell reporter. Potency, µM (series often up to 37.8 µM), for inactives: top-dose activity change, negative = inhibition, actives largely listed as inhibitors. 300,000 tested, 1.8% active. AID 540276; calls by dose curve; tested in HEK293 cells; note: potency is the fitted concentration of half-maximal effect
# HCMV inh: blocks human cytomegalovirus replication; activity change, negative = inhibition, % at 57.5 µM; HFF cells, HCMV-luciferase reporter, 72 h; stronger effect = lower value; 410,000 tested, 4.5% active; AID 1259415; in the data active = activity change below about -60%; inconclusive = no clear call, values can overlap the other calls; inactive = above about -39%
#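 Two compound doses tested in HFFs infected with HCMV-luciferase, MOI 1 PFU/cell, 72 h at 37C. Lysate luminescence read with OneGlo; data normalized against buffer-only and 10uM Salinomycin inhibitor controls.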
# HCV inhibitor: inhibitors of hepatitis C virus infection | Potency, µM (titrated, usually from 41.8 µM), inactives show top-dose activity change, negative = inhibition, hits mostly inhibitors | Huh7.5.1 HCVcc-Cre infection, luciferase reporter, 44 h | 340,000 tested, 3.4% active | AID 651820; note: potency is the fitted concentration of half-maximal effect
#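 Seed cells (1,000/well) for 4 h; treat with compound and infect with HCVcc-Cre, moi about 0.5. Incubate 44 h, then detect luciferase activity.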
# LASV entry inh: inhibitors of Lassa virus binding or cell entry; Potency, µM (titrated, usually from 37.9 µM), for the others: top-dose activity change, negative = inhibition, most hits filed as inhibitors; 300,000 tested, 1.2% active; Lassa virus pseudotype entry inhibition, cell reporter; calls by dose curve; tested in HEK293 cells; note: potency is the fitted concentration of half-maximal effect; nearly all actives have a fitted effect of over 50% in size
# Giardia FBPA inh: blocks Giardia fructose-bisphosphate aldolase activity | purified Giardia FBPA | Potency, µM (top dose mostly 59.6 µM), without a hit: top-dose activity, negative = inhibition, usual class: inhibitors | 290,000 tested, 0.71% active; note: potency is the fitted concentration of half-maximal effect; nearly all actives have a fitted effect of over 55% in size
# Target sequence (A8B2U2 whole entry, looked up): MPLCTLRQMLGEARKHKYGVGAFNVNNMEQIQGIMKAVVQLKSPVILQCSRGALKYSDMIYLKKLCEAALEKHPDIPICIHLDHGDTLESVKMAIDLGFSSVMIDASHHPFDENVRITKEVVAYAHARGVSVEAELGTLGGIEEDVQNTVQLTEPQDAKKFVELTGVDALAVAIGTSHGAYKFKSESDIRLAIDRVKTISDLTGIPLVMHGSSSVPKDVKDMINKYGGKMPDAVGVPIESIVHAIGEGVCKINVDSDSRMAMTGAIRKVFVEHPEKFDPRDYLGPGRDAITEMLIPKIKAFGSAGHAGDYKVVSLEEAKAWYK
#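 40 nM FBPA preincubated 10 min at RT with compound (up to 57.5 uM final), then substrate plus GAPDH/TPI/NAD/arsenate coupling and diaphorase/resazurin added. Fluorescence read after 20 min at RT, 525/598 nm.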
# Starred values were filed as active, the others as inactive; ? = inconclusive; . = no result shown; ! = not confirmed by another sample; [ ] = dose if it differs, or a comment. This is a sample that favours compounds with a hit; in the whole collection about 8.3% have one here. Unless noted, calls come from the whole dose curve; as a rule, active = well fitted curve in the direction sought with a large enough effect; inconclusive = small, poorly fitted or top-dose-only effect, or another doubt; inactive = no such curve, though single readings can be large; an effect the other way counts as inactive or inconclusive. % is set by controls: 0 for no effect and ±100 for the full control effect.
SMILES,FMDV antiviral,Marburg entry inh,HCMV inh,HCV inhibitor,LASV entry inh,Giardia FBPA inh
O=C(Nc1ccc2c(c1)CCC2)c1ccc(F)cc1,-3%,11µM*,51,?,?,-15%
CC(C)(C)c1ccc(OCc2ccc(C(=O)N3CCOCC3)o2)cc1,-22%,?,-71*,?,7.9µM*,-16%
CC(=O)c1cccc(NS(=O)(=O)c2ccc(N/C=C/C(=O)c3ccc(F)cc3)cc2)c1,?,-61%,?,11µM*,?,-3%
COc1ccccc1CCNC(=O)C1CCN(c2nnc(C)c3c(C)n(-c4ccc(C)cc4)nc23)CC1,-9%,.,-93*!,?,?,20%
COc1ccc(CCN(C)C(=O)c2cc(S(=O)(=O)NCc3ccccc3)ccc2C)cc1OC,-11%,?,?,8.9µM*,-1%,.
CCN(CC)CCNC(=O)c1cnn(-c2nccc(-c3cc4ccccc4o3)n2)c1C,-9%,.,.,.,.,.
C=CC[n+]1c(/C=C2\C=Cc3cc(C)ccc3N2CC)ccc2ccccc21,?,4.1µM*,-102*,2.5µM*,7.3µM*,0%
COC(=O)[C@@]1(Cc2ccc(OC)cc2)[C@H]2c3cc(C(=O)N4CCCC4)n(CCn4cc([N+](=O)[O-])nc4C)c3C[C@H]2CN1C(=O)c1ccccc1,-10%,4%,-74*,2%[8.37 µM],25%,4%
Cn1c(SCc2ccc(C(F)(F)F)cc2)nc2c([nH]c3ccccc32)c1=O,-17%,.,53,.,11%[46.1 µM],.
COC(=O)c1cc2sccc2n1CC(=O)Nc1cc(Cl)ccc1OC,?,-13%[46.1 µM],?,.,.,.
COc1cc(OC)cc(C(=O)Nc2ccc(NC(=O)c3ccco3)c(C)c2)c1,0%,?,5,?,-6%[46.1 µM],-7%
CS(=O)(=O)N1CCN(c2ccccc2NC(=O)c2ccc([N+](=O)[O-])o2)CC1,?,?,-83*,11µM*,?,1%
CCC(C(=O)Nc1cc(-c2nc3cccnc3s2)ccc1C)c1ccccc1 (centres undefined),6%,.,49,.,-2%[46.1 µM],.
CN(Cc1cccc(-c2ccncc2)c1)C(=O)Oc1ccc([N+](=O)[O-])cc1,22µM*,.,.,.,.,.
CN(C)CCCNC(=S)Nc1ccc(-c2ccccc2)cc1,-10%,.,0,11µM*,.,3%
CC(C)Cc1nc(Nc2ccccc2C#N)c2nnn(Cc3ccccc3)c2n1,-28%,?,-28,16µM*,?,1%
Cc1noc(C)c1C(=O)N1CCC2(CCCN(c3ncccn3)C2)CC1,-11%,.,.,.,.,-2%
O=C(CSCc1cnn(-c2ccccc2)c1-n1cccc1)NCc1cccnc1,-24%,9%[46.1 µM],?,?,?,8%
Cc1[nH]n(-c2ccccc2)c(=O)c1C(C[N+](=O)[O-])c1ccccc1Cl (centres undefined),-13%,35%,8,2%,5%,-23%
CC(=O)OC[C@H]1O[C@@H](ON=C(C)CCN2CCCCc3nc(C)c(C)cc32)[C@H](OC(C)=O)[C@@H](OC(C)=O)[C@H]1OC(C)=O,.,1%[14.2 µM],.,.,.,.
CCCCCc1c(-c2cccc(F)c2)ncn1CCc1ccccc1OC,22µM*,.,?,.,.,.
CCCOc1ccc(CNC(=O)c2ccc(C)c(-n3c(C)nc4cccnc43)c2)cc1,-7%,.,0,.,?,.
O=S(Cc1ccc(Br)cc1)Cc1nnc(SCc2c(F)cccc2Cl)n1-c1ccccc1 (centres undefined),35µM*,?,?,?,?,-5%
COc1ccc(C2CC(=O)N(CC(=O)Nc3ccc(C(F)(F)F)cc3)c3ccccc3S2)cc1 (centres undefined),-24%,?,-16,.,.,.
